Measured potencies and affinities stand elsewhere. Active and inactive are the calls of the source. The rule behind the calls is not given here.
biological target: Beta-2 adrenergic receptor (Homo sapiens) (UniProt P07550); assay: ADRB2 activation measured by internalization – cell-based, FAP fluorogen, flow cytometry, cherry pick 1, dose response (AID 588763); conditions: AM2.2-beta2AR cells, 90 min; series mostly up to 33 µM
Sequence (P07550 whole entry, looked up): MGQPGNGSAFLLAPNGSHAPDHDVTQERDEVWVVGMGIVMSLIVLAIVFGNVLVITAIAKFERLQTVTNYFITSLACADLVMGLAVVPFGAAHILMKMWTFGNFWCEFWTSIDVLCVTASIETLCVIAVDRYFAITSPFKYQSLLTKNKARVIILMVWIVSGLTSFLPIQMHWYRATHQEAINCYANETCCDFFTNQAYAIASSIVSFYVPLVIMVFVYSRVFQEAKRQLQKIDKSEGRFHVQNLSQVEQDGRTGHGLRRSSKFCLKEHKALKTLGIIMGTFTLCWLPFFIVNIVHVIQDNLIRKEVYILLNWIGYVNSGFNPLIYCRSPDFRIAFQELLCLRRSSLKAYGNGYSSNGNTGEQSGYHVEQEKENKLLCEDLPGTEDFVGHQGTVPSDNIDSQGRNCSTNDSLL

outcome, inactive:
Cc1ccc(S(=O)(=O)c2ccc([N+](=O)[O-])o2)cc1
Cn1nnnc1Sc1ncnc2scc(-c3cc4ccccc4o3)c12
Fc1ccc(Sc2nc(-c3ccccc3)nnc2C(F)(F)F)cc1
COc1ccc(S(=O)(=O)N(C)CC(=O)N2CCN(c3ccc(F)cc3)CC2)cc1OC
COc1ccc(-c2nc3c4ccccc4ccn3c2CN2CCOCC2)cc1OC
CC1CCCN(C(=O)C(C)Sc2nc(-c3ccccc3)cc(C(F)(F)F)n2)C1 (configuration not stated)
CCC(NC(=O)c1cc(COc2cncc(Cl)c2)on1)c1ccc(C)cc1 (configuration not stated)
COc1cc(CNCCc2ccc(S(N)(=O)=O)cc2)ccc1OCc1ccc(Cl)cc1
O=C(CSc1ccc(Cl)cc1)Nc1ccccc1N1CCN(C(=O)c2ccccc2)CC1
CCCC(=O)N1CCN(c2ccc(NC(=O)c3ccc([N+](=O)[O-])o3)cc2Cl)CC1
O=C(c1cc2c(ccc3ccccc32)o1)N1CCN(c2ncc(C(F)(F)F)cc2Cl)CC1
COc1ccc(Cn2nc(-c3ccccc3)c(N3CCCCC3)cc2=O)cc1
O=C(CCn1c(=O)[nH]c2ccsc2c1=O)NCc1ccc(F)cc1
O=[N+]([O-])c1cnc(Sc2ccncn2)s1
NS(=O)(=O)c1ccc(NC(=O)c2cccc(N3C(=O)c4ccccc4C3=O)c2)cc1
COc1ccccc1N1CCN(C(=O)CN(C)S(=O)(=O)c2cc(C)ccc2OC)CC1
Cc1ccc(NC(=O)c2cc(N3C(=O)C=CC3=O)ccc2N2CCOCC2)cc1

Source: PubChem BioAssay AID588763 (NMMLSC, 2011)
